From PubChem BioAssay (Tox21)
Results filed as inconclusive are left out. Unmarked numbers belong to inactive results. Active and inactive are the calls of the source. Calls come from the whole dose curve; as a rule, active = well fitted inhibition curve with a large enough effect in the repeat runs; inconclusive = weak or mixed curves; inactive = no such curve, though single readings can be large or run the other way.

Biological target: Cytochrome P450 2D6 (Homo sapiens) (UniProt P10635)
Test: Cytochrome P450 Family 2 Subfamily D Member 6 (CYP2D6) small molecule antagonists: luciferase reporter qHTS assay (AID 1671196); note: nearly all actives have a fitted effect of over 50% in size
Details: P450-Glo CYP2D6 enzyme assay, luciferin luminescence, 1 h; series mostly up to 115 µM; activity change, negative = inhibition: at the top concentration
Method in brief: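 Luminogenic proluciferin substrate, CYP2D6 enzyme; 10 min RT preincubation with compound, NADPH regeneration system added, 1 h RT. Stop/detection reagent, 20 min RT, luminescence read (RLU). Signal proportional to CYP activity.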
% is set by controls: 0 for no effect and ±100 for the full control effect; potency is the fitted concentration of half-maximal effect.

Chain of Cytochrome P450 2D6 (Homo sapiens) (P10635 whole entry, looked up): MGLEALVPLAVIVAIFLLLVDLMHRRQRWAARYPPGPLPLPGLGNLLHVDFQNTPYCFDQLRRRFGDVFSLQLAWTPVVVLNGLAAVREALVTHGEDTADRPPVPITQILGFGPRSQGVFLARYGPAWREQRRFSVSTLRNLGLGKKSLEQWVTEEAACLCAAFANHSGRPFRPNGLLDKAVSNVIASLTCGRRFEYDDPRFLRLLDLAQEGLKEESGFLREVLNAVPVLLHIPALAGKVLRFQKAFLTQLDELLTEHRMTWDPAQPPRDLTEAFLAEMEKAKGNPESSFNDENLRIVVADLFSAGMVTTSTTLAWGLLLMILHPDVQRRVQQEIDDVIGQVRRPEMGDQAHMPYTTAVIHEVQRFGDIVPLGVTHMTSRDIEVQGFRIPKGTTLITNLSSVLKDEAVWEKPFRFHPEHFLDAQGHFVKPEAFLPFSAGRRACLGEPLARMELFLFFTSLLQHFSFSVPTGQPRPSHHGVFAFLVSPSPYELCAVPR

| SMILES | Potency | activity change, negative = inhibition |
| --- | --- | --- |
| c1ccc(CCCc2ccncc2)cc1 | 4.48 µM (active) | – |
| CCN(CC)c1ccc(C(=C2C=CC(=[N+](CC)CC)C=C2)c2ccc(S(=O)(=O)O)cc2S(=O)(=O)[O-])cc1 | 20 µM (active) | – |
| CC(C)(O)CCc1ccccc1 | – | -10.6% |
| CC(=O)OCC(C)C | – | -0.569% |
| CC(C)(O)c1coc(S(=O)(=O)NC(=O)Nc2c3c(cc4c2CCC4)CCC3)c1 | – | -21.9% |
| CCCCCCCCCCCCCCCC(=O)OCC | – | -3.2% |
| CN1C(CSCC(F)(F)F)Nc2cc(Cl)c(S(N)(=O)=O)cc2S1(=O)=O (stereo not drawn) | – | -19.5% [at 53 µM] |
| CC1C(C)(C)C2=C(C(=O)CCC2)C1(C)C (stereo not drawn) | – | -7.22% |
| CCCCCCCCCCCCCC(=O)OCC(O)CO (stereo not drawn) | – | -19.4% |
| CC(C)C(O)C(C)(C)CO (stereo not drawn) | 32.7 µM (active) | – |
| Cc1cccc(C)c1NC(=O)c1cc(S(N)(=O)=O)c(Cl)cc1O | – | -10.8% [at 53 µM] |
| CC1CCCC(=O)C1=O (stereo not drawn) | – | -7.39% |
| O=C(NS(=O)(=O)/C=C/c1ccccc1)c1ccc(F)cc1Cl | – | -13.4% |
| Nc1ccc(F)cc1 | – | -8.84% |
| CCOc1ncc(F)c(=O)[nH]1 | – | -2.19% [at 53 µM] |
| O=S(=O)(O)CO | – | -10% |
| CCC(Cl)CC(Cl)C(Cl)C(Cl)C(Cl)C(C)Cl (stereo not drawn) | – | -20% [at 23.6 µM] |
| O=CNNC=O | – | -0.625% |
| CCC(C)(C)C(=O)O | – | -0.576% |
| CCOC(=O)C(C)O (stereo not drawn) | – | -41.3% |

| SMILES | Potency | activity change, negative = inhibition |
| --- | --- | --- |
| CCC(CO)(CO)CO | – | -0.753% |
| CCN(Cc1cccc(S(=O)(=O)O)c1)c1ccc(C(=C2C=CC(=[N+](CC)Cc3cccc(S(=O)(=O)O)c3)C=C2)c2ccccc2S(=O)(=O)[O-])cc1 | 17.9 µM (active) | – |
| CCN(CC)c1cccc(O)c1 | 36.3 µM (active) | – |
| CCCCCCC(O)CCCCCCCCCCC(=O)OC (stereo not drawn) | – | -10.1% |
| COC(C)(C)OC | – | 1.8% |
| CCCCCCCC/C=C/C(=O)O | – | -14.1% [at 53 µM] |
| O=C(O)CO | – | -9.09% |
| CCCCOC(=O)CCCCC(=O)OCCCC | – | -6.18% |
| CC(=O)NCCO | – | -24.9% |
| CSCC[C@H](NC(=O)[C@H](Cc1c[nH]c2ccccc12)NC(=O)CCNC(=O)OC(C)(C)C)C(=O)N[C@@H](CC(=O)O)C(=O)N[C@@H](Cc1ccccc1)C(N)=O | – | -22.5% [at 53 µM] |
| FC(F)(F)C(F)(F)C(F)(F)C(F)(F)CCI | – | 0.217% [at 53 µM] |
| COC1CCC=CO1 (stereo not drawn) | – | 0.601% |
| CCc1ccc(C)cc1 | – | -9.38% |
| O=C(O)CCS | – | -20.4% |
| CC(C)C(=O)OCCOc1ccccc1 | – | -16.6% |
| [Cl][Nd]([Cl])[Cl] | – | -9.14% |
| NC(=O)CCCCC(N)=O | – | -6.53% |
| CC(C)N(C)C | – | -39.4% |
| Cc1oc(=O)oc1COC(=O)[C@@H]1N2C(=O)[C@@H](NC(=O)[C@H](N)c3ccccc3)[C@H]2SC1(C)C | – | -10.2% [at 53 µM] |

Biological target: Cytochrome P450 2C19 (Homo sapiens) (UniProt P33261)
Sequence (P33261 whole entry, looked up): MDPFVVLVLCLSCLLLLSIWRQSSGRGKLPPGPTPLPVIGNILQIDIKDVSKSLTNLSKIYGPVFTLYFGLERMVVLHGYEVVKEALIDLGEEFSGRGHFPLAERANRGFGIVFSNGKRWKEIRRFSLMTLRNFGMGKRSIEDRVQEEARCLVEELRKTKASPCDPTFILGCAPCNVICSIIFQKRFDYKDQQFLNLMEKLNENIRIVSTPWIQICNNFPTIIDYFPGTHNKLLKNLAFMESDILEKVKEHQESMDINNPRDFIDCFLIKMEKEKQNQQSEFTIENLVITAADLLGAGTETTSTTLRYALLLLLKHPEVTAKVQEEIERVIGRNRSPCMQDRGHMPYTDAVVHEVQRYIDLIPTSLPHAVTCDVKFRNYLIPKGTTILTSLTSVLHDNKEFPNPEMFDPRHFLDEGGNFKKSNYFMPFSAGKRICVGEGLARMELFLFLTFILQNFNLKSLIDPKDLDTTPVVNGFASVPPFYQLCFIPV
Test: Cytochrome P450 Family 2 Subfamily C Member 19 (CYP2C19) small molecule antagonists: luciferase reporter qHTS assay (AID 1671197); note: nearly all actives have a fitted effect of over 65% in size
Details: P450-Glo CYP2C19 enzyme, luciferin luminescence, 1 h; series mostly up to 115 µM; activity change, negative = inhibition: at the top concentration
Method in brief: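 Compounds were tested on CYP2C19 activity via proluciferin conversion to luciferin. The 37C, 1 h reaction followed NADPH addition; detection reagent stopped it.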

| SMILES | Potency | activity change, negative = inhibition |
| --- | --- | --- |
| c1ccc(CCCc2ccncc2)cc1 | 0.633 µM (active) | – |
| CCN(CC)c1ccc(C(=C2C=CC(=[N+](CC)CC)C=C2)c2ccc(S(=O)(=O)O)cc2S(=O)(=O)[O-])cc1 | 17.8 µM (active) | – |
| CC(C)(O)CCc1ccccc1 | 71 µM (active) | – |
| CC(=O)OCC(C)C | – | 8.94% |
| CC(C)(O)c1coc(S(=O)(=O)NC(=O)Nc2c3c(cc4c2CCC4)CCC3)c1 | 35.6 µM (active) | – |
| CCCCCCCCCCCCCCCC(=O)OCC | – | -6.46% |
| CN1C(CSCC(F)(F)F)Nc2cc(Cl)c(S(N)(=O)=O)cc2S1(=O)=O (stereo not drawn) | – | 55.8% [at 52.9 µM] |
| CC1C(C)(C)C2=C(C(=O)CCC2)C1(C)C (stereo not drawn) | – | -13.3% |
| CCCCCCCCCCCCCC(=O)OCC(O)CO (stereo not drawn) | 35.6 µM (active) | – |
| CC(C)C(O)C(C)(C)CO (stereo not drawn) | 41.2 µM (active) | – |
| Cc1cccc(C)c1NC(=O)c1cc(S(N)(=O)=O)c(Cl)cc1O | – | 19.7% [at 52.9 µM] |
| CC1CCCC(=O)C1=O (stereo not drawn) | – | -3.39% |
| O=C(NS(=O)(=O)/C=C/c1ccccc1)c1ccc(F)cc1Cl | – | -12% |
| Nc1ccc(F)cc1 | – | -20.6% |
| CCOc1ncc(F)c(=O)[nH]1 | – | 7.8% [at 52.9 µM] |
| O=S(=O)(O)CO | 35.1 µM (active) | – |
| CCC(Cl)CC(Cl)C(Cl)C(Cl)C(Cl)C(C)Cl (stereo not drawn) | 1.73 µM (active) | – |
| O=CNNC=O | – | -6.34% |
| CCC(C)(C)C(=O)O | – | 11% |
| CCOC(=O)C(C)O (stereo not drawn) | – | -10.8% |

| SMILES | Potency | activity change, negative = inhibition |
| --- | --- | --- |
| CCC(CO)(CO)CO | – | 19.8% |
| CCN(Cc1cccc(S(=O)(=O)O)c1)c1ccc(C(=C2C=CC(=[N+](CC)Cc3cccc(S(=O)(=O)O)c3)C=C2)c2ccccc2S(=O)(=O)[O-])cc1 | 17.9 µM (active) | – |
| CCN(CC)c1cccc(O)c1 | 5.13 µM (active) | – |
| CCCCCCC(O)CCCCCCCCCCC(=O)OC (stereo not drawn) | – | 9.04% |
| COC(C)(C)OC | 69 µM (active) | – |
| CCCCCCCC/C=C/C(=O)O | – | -20.2% [at 52.9 µM] |
| O=C(O)CO | – | 7.21% |
| CCCCOC(=O)CCCCC(=O)OCCCC | 35.6 µM (active) | – |
| CC(=O)NCCO | – | 0.754% |
| CSCC[C@H](NC(=O)[C@H](Cc1c[nH]c2ccccc12)NC(=O)CCNC(=O)OC(C)(C)C)C(=O)N[C@@H](CC(=O)O)C(=O)N[C@@H](Cc1ccccc1)C(N)=O | – | -9.84% [at 52.9 µM] |
| FC(F)(F)C(F)(F)C(F)(F)C(F)(F)CCI | – | 9.08% [at 52.9 µM] |
| COC1CCC=CO1 (stereo not drawn) | – | -7.3% |
| CCc1ccc(C)cc1 | – | 26% |
| O=C(O)CCS | – | 19.4% |
| CC(C)C(=O)OCCOc1ccccc1 | 39.9 µM (active) | – |
| [Cl][Nd]([Cl])[Cl] | – | -12.9% |
| NC(=O)CCCCC(N)=O | – | 29.4% |
| CC(C)N(C)C | – | 4.82% |
| Cc1oc(=O)oc1COC(=O)[C@@H]1N2C(=O)[C@@H](NC(=O)[C@H](N)c3ccccc3)[C@H]2SC1(C)C | – | -0.431% [at 52.9 µM] |
